Experiment [1] in a line: ATG_Sox_CIS: Attagene CIS-FACTORIAL HepG2 Assay for human SRY-box transcription factor (SOX) (AID 2282960). The note with it: HepG2 Attagene cis-factorial SOX reporter, mRNA; actives raise or lower the signal. Summed up:
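HepG2, cis reporter units, 24 h exposure. Reporter mRNA: RT-PCR → FAM labelling → HpaI → CE fluorescence. Bidirectional fit vs DMSO.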

Experiment [2] deals with Transcription factor Sp1 (Homo sapiens) (UniProt P08047). In words: ATG_Sp1_CIS: Attagene CIS-FACTORIAL HepG2 Assay for human Specificity Protein 1 (Sp1) (AID 2282961). The conditions noted are these: HepG2 Sp1 cis-reporter transcription, actives raise or lower the signal. Summed up: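 Liver-derived HepG2 cells, cis-element reporter library, 24 h treatment; RNA isolated, cDNA amplified with reporter-specific primers, FAM-labeled fragments sized on capillary analyzer. DMSO baseline, bidirectional curve fit.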

Experiment [3] is described as follows: ATG_SREBP_CIS: Attagene CIS-FACTORIAL HepG2 Assay for human Sterol Regulatory Element Binding (SREBP) (AID 2282962). The note with it: HepG2 Attagene cis-factorial SREBP reporter, mRNA; actives raise or lower the signal. The gist of the method:
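Readout: fluorescent reporter-transcript peaks resolved by capillary electrophoresis after RT-PCR. Cells were human HepG2 carrying transfected cis-promoter reporter constructs, dosed for 24 h. Gain or loss of signal was fitted against DMSO controls.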

The target of experiment [4] is Signal transducer and activator of transcription 3 (Homo sapiens) (UniProt P40763). In words: ATG_STAT3_CIS: Attagene CIS-FACTORIAL HepG2 Assay for human Signal Transducer and Activator of Transcription 3 (STAT3) (AID 2282963). The note with it: HepG2, Attagene cis-factorial STAT3 reporter transcription; actives raise or lower the signal. Summed up: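 Readout: fluorescent reporter mRNA fragments resolved by capillary electrophoresis. Setup: HepG2 transfected with MRTUs reporting endogenous transcription-factor activity, dosed 24 h. Gain or loss of signal fitted bidirectionally against DMSO control.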

Experiment [5] can be described thus: ATG_TA_CIS: Attagene CIS-FACTORIAL HepG2 Assay for human TA Basal Promoter (AID 2282964). The conditions noted are these: HepG2 Attagene CIS-factorial TA basal promoter reporter; actives raise or lower the signal. The gist of the method: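 Steps: transfect HepG2 with MRTUs; dose 24 h; isolate RNA, DNase-treat, reverse-transcribe; PCR and FAM-label reporter cDNA; digest with HpaI 2h at 37 C; run capillary electrophoresis. Activity fitted both directions against DMSO.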

Experiment [6] can be described thus: ATG_TCF_b_cat_CIS: Attagene CIS-FACTORIAL HepG2 Assay for human T-Cell-Factor with beta-catenin (TCF/b-cat) (AID 2282965). The conditions noted are these: HepG2 TCF/beta-catenin cis-reporter transcription, actives raise or lower the signal. Summed up: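 Cells of the HepG2 line carry transiently transfected reporter units whose promoters respond to endogenous factors. Twenty-four hours post-dosing, reporter mRNA induction is measured by fluorescent RT-PCR and capillary electrophoresis, with DMSO as baseline.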

Experiment [7] is described as follows: ATG_TAL_CIS: Attagene CIS-FACTORIAL HepG2 Assay for human TAL Basal Promoter (AID 2282966).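 Further: background control endpoint measuring basal TAL promoter reporter mRNA not a specific factor.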 The note with it: HepG2 Attagene cis-factorial TAL promoter reporter; actives raise or lower the signal. Summed up:
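Transiently transfected HepG2 (cis-regulated reporter units), 24 h treatment, mRNA read by fluorescent CE after RT-PCR; bidirectional fit, DMSO baseline.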

The nature of experiment [8]: ATG_TGFb_CIS: Attagene CIS-FACTORIAL HepG2 Assay for human Transforming Growth Factor (TGF) (AID 2282967). The note with it: HepG2 Attagene CIS TGFb reporter, mRNA transcription; actives raise or lower the signal. Summed up:
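Cells were dosed for 24 hours, after which total RNA was reverse-transcribed and reporter sequences amplified, labeled and sized by capillary electrophoresis. Activity was fitted in both directions against DMSO.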

A short description of experiment [9]: ATG_VDRE_CIS: Attagene CIS-FACTORIAL HepG2 Assay for human Vitamin D Receptor Element (VDRE) (AID 2282968). The note with it: HepG2 VDRE cis-reporter transcription, actives raise or lower the signal. The gist of the method: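 Transient MRTU transfection of HepG2, 24 h compound exposure. Readout: reporter transcripts via RT-PCR and capillary electrophoresis, fluorescence. Bidirectional fit vs DMSO.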

Experiment [10] concerns the target X-box-binding protein 1 (Homo sapiens) (UniProt P17861). In words: ATG_Xbp1_CIS: Attagene CIS-FACTORIAL HepG2 Assay for human X-box Binding Protein 1 (XBP1) (AID 2282972). The conditions noted are these: HepG2 XBP1 cis-element reporter, Attagene multiplex; actives raise or lower the signal. Summed up:
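Read-out: fluorescent reporter mRNA fragments resolved by capillary electrophoresis after RT-PCR. Human HepG2 liver cells carried transfected cis-promoter reporter units and were exposed to chemicals for 24 hours. Gain or loss of signal fitted relative to DMSO baseline.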

The nature of experiment [11]: ATG_M_19_TRANS: Attagene TRANS-FACTORIAL HepG2 Assay for M19 Transcription Factor (Internal Marker) (AID 2282974; active means hit-call score of the fitted dose curve at least 0.9, where 1 is the maximum). The note with it: HepG2 Attagene TRANS-FACTORIAL M19 internal marker reporter. Summed up: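 Transfected HepG2 (GAL4-UAS MRTUs), 24 h compound, TriZol RNA, DNase-treated RT, reporter PCR, FAM label, HpaI digest, CE fluorescence; gain vs DMSO.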
Experiment [12] is described as follows: ATG_GAL4_TRANS: Attagene TRANS-FACTORIAL HepG2 Assay for GAL4 (Internal Marker) (AID 2282976; active means hit-call score of the fitted dose curve at least 0.9, where 1 is the maximum). The conditions noted are these: HepG2 Attagene TRANS GAL4 internal marker reporter. Summed up: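 HepG2 cells transiently transfected with multiplexed GAL4-UAS reporter constructs were dosed for 24 h. Reporter mRNA was measured by RT-PCR, 6-FAM primer extension, HpaI digestion and capillary electrophoresis, and gain of signal was fitted relative to DMSO.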

Experiment [13] has as its target Glucocorticoid receptor (Homo sapiens) (UniProt P04150). In words: ATG_GR_TRANS: Attagene TRANS-FACTORIAL HepG2 Assay for human Glucocorticoid Receptor (GR) (AID 2282978; active means hit-call score of the fitted dose curve at least 0.9, where 1 is the maximum;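 further: activators score as hits since higher reporter transcript over DMSO is fitted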). The note with it: HepG2 Attagene TRANS GR reporter, mRNA transcription. The gist of the method:
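After 24 h incubation with test chemical, transfected HepG2 cells were lysed for RNA; reporter cDNA was amplified, FAM-labelled, HpaI-digested and sized on a capillary analyser. Signal gain relative to DMSO was scored.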

For experiment [14], the target named is Oxysterols receptor LXR-beta (Homo sapiens) (UniProt P55055). Nature of the experiment: ATG_LXRb_TRANS: Attagene TRANS-FACTORIAL HepG2 Assay for human Liver X Receptor beta (LXRb) (AID 2282981; active means hit-call score of the fitted dose curve at least 0.9, where 1 is the maximum). The conditions noted are these: HepG2 Attagene TRANS GAL4-LXRb reporter, mRNA. The gist of the method: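 Readout: fluorescent reporter mRNA fragments resolved by capillary electrophoresis after RT-PCR. System: transiently transfected human HepG2, exogenous LXRb-Gal4 chimera driving GAL4-UAS reporter, 24 h dosing. Activity fitted upward against DMSO baseline.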

Experiment [15] concerns the target Oxysterols receptor LXR-alpha (Homo sapiens) (UniProt Q13133). In words: ATG_LXRa_TRANS: Attagene TRANS-FACTORIAL HepG2 Assay for human Liver X Receptor alpha (LXRa) (AID 2282980; active means hit-call score of the fitted dose curve at least 0.9, where 1 is the maximum). The conditions noted are these: HepG2 Attagene TRANS reporter, LXRa transactivation. The gist of the method: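 HepG2 cells were transiently transfected with multiplexed reporter units driven by chimeric LXRa–GAL4 fusion proteins, then dosed for 24 h. Reporter mRNA was quantified by RT-PCR, fluorescent labelling and capillary electrophoresis; gain of signal fitted against DMSO baseline.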

The target in experiment [16] is Nuclear receptor subfamily 1 group I member 3 (Homo sapiens) (UniProt Q14994). In words: ATG_CAR_TRANS: Attagene TRANS-FACTORIAL HepG2 Assay for human Constitutive Androstane Receptor (CAR) (AID 2282969; active means hit-call score of the fitted dose curve at least 0.9, where 1 is the maximum;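 further: activators raise reporter mRNA above DMSO so AC50 marks induction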). The conditions noted are these: HepG2 Attagene TRANS-FACTORIAL CAR reporter. The gist of the method:
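Transiently transfected HepG2, multiplex TRANS reporters (CAR-Gal4 chimera driving GAL4-UAS reporter). 24 h dosing. Readout: reporter transcript by RT-PCR + capillary electrophoresis, fluorescence intensity; positive direction vs DMSO.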

Records with an inconclusive call do not appear. The source made the active and inactive calls. How the source made its calls, unless noted: active means hit-call score of the fitted dose curve at least 0.9, where 1 is the maximum; inactive means score below 0.9.

What is called AC50 is the concentration at which the activity in the assay is half-maximal.

Chain of Signal transducer and activator of transcription 3 (Homo sapiens) (P40763 whole entry, looked up, the tested form may be a part): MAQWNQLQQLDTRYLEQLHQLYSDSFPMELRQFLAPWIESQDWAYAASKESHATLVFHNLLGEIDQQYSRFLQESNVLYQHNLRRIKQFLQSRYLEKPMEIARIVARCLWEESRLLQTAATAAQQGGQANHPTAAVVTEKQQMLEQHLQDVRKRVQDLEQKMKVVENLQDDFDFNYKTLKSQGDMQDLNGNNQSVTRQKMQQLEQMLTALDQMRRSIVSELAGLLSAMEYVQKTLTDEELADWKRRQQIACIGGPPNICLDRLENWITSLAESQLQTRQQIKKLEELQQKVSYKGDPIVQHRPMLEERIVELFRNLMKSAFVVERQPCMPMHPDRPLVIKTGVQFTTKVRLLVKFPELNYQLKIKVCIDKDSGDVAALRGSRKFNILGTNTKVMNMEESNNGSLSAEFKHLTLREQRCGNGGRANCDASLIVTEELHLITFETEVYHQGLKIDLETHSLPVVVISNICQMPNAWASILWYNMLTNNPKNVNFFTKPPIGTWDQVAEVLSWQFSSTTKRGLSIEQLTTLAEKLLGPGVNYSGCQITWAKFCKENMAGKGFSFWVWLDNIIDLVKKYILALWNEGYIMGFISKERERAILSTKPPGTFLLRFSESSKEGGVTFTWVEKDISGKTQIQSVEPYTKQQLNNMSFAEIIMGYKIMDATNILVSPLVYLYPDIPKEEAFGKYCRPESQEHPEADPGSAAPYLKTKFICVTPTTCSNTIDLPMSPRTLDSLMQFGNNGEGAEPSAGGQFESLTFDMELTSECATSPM
Chain of Oxysterols receptor LXR-alpha (Homo sapiens) (Q13133 whole entry, looked up, the tested form may be a part): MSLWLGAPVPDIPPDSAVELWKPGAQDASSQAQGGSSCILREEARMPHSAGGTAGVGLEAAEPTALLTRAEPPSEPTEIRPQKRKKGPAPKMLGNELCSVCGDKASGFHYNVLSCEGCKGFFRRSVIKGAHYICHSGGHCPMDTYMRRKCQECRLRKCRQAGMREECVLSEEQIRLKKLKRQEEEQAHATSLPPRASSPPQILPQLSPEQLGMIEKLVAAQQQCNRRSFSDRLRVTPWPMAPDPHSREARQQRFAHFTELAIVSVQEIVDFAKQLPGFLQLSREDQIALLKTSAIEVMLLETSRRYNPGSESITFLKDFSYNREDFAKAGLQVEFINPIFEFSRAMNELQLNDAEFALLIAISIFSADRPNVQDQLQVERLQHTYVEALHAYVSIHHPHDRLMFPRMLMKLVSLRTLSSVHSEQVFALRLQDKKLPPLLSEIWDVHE
Chain of X-box-binding protein 1 (Homo sapiens) (P17861 whole entry, looked up, the tested form may be a part): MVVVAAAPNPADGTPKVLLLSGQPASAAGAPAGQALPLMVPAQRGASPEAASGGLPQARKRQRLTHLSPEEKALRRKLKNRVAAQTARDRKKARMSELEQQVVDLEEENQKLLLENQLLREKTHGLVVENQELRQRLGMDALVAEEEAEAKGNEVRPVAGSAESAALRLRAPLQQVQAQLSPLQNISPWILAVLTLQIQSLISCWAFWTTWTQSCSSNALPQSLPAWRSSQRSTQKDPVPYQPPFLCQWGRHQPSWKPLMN
Chain of Transcription factor Sp1 (Homo sapiens) (P08047 whole entry, looked up, the tested form may be a part): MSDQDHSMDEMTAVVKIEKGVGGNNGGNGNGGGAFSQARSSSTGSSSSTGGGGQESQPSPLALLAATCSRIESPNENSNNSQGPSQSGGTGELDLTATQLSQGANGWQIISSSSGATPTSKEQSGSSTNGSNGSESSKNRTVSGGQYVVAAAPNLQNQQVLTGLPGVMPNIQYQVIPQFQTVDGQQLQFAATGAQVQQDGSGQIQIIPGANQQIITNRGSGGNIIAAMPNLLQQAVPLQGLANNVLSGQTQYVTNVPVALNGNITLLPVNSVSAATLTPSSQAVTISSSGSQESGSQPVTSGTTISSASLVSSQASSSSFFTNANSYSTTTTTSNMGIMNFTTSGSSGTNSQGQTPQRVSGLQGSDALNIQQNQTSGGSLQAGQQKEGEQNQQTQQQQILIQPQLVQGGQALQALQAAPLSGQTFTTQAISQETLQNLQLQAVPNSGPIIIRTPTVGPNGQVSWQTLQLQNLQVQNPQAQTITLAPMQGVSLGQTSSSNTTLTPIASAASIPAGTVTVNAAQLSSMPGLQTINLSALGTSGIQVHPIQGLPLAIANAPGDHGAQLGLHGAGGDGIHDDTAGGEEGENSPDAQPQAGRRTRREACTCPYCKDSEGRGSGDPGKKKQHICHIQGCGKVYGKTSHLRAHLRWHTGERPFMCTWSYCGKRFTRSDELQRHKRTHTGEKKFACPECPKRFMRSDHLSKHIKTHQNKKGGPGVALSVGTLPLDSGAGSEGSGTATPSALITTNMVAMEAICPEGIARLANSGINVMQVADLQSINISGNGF
Chain of Glucocorticoid receptor (Homo sapiens) (P04150 whole entry, looked up): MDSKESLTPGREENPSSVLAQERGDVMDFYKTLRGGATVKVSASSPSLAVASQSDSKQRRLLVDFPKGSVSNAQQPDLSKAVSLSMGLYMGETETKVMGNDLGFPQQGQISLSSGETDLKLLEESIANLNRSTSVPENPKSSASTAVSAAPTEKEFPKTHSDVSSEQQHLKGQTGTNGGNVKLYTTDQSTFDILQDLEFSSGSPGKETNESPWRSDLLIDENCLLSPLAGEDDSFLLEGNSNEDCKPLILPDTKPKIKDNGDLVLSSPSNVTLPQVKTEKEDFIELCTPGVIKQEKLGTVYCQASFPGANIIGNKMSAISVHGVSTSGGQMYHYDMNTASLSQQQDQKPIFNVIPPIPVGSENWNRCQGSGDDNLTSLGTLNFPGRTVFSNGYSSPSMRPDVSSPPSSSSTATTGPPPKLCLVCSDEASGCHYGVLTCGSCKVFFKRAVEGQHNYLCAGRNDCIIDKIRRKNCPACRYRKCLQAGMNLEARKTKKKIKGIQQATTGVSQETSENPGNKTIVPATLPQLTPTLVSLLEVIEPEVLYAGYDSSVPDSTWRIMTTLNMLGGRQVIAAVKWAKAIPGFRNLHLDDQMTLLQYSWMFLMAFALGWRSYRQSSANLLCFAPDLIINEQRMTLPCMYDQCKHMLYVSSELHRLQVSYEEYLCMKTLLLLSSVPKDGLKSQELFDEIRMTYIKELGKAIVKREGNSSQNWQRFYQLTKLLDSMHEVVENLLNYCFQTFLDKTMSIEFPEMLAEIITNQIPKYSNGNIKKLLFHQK
Chain of Oxysterols receptor LXR-beta (Homo sapiens) (P55055 whole entry, looked up, the tested form may be a part): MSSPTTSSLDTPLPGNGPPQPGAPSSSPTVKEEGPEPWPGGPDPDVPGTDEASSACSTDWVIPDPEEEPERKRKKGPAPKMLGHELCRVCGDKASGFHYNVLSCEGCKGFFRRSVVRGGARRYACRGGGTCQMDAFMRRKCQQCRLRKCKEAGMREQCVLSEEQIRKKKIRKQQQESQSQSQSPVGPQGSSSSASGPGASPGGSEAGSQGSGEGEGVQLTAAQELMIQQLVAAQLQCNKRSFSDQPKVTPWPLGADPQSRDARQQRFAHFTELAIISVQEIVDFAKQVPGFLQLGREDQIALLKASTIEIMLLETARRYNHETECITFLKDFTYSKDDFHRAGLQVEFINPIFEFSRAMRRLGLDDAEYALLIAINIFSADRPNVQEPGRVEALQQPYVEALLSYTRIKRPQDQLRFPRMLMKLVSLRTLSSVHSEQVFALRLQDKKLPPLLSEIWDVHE
Chain of Nuclear receptor subfamily 1 group I member 3 (Homo sapiens) (Q14994 whole entry, looked up, the tested form may be a part): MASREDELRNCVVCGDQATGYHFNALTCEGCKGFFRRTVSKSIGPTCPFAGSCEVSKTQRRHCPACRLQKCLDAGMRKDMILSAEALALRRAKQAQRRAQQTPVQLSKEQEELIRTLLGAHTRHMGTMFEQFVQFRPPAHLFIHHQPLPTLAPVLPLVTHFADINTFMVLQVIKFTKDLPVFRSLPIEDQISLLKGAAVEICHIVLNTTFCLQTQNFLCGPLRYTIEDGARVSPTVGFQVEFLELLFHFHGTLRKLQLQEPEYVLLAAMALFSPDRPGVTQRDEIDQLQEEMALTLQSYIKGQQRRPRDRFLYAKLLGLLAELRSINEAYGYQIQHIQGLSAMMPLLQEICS

As to `CC(C)(c1ccc(OCC2CO2)cc1)c1ccc(OCC2CO2)cc1` (centres undefined), the compound was called inactive in experiment [1], in experiment [2], in experiment [4], in experiment [8], in experiment [11] and in [12]. The outcome in experiment [13] and in experiment [14] was inactive. The AC50 in experiment [3] is 15.1 µM (active); in experiment [5], 33.4 µM (active); in [6] it was 49.7 µM (active); in [7], 23.2 µM (active); in [9] it was 24.9 µM (active); in [10] it was 24.4 µM (active).
In the case of `COc1ccc(OC)c(C=O)c1`, the result in [1], in [2], in [3], in experiment [4], in [5] and in experiment [6] was inactive. Further, the compound was called inactive in [7], in experiment [8], in [9], in [10], in experiment [11] and in [12]. Further, the call in experiment [13] and in experiment [15] was inactive.
For the compound `CCOC(=O)/C=C(C)/C=C/C[C@@H](C)CCCC(C)C`, the result in experiment [1], in experiment [2], in [5], in experiment [6], in [7] and in experiment [9] was inactive. Moreover, the compound was classed as inactive in experiment [10] and in [12]. The AC50 in experiment [3] was 124 µM (active); in experiment [4], 176 µM (active); in experiment [8], 47.4 µM (active).
Regarding `C=C(C)C#N`, the compound was classed as inactive in [1], in [2], in [3], in experiment [4], in [5] and in [6]. Further, the result in [7], in experiment [8], in experiment [9], in experiment [10], in experiment [11] and in [12] was inactive. Besides, in experiment [15], the call was inactive.
Consider `C=CCc1ccc(OC)cc1`, for which the result in [1], in experiment [2], in experiment [3], in experiment [4], in [5] and in experiment [6] was inactive. Further, the compound was called inactive in experiment [7], in experiment [8], in experiment [16], in [10], in experiment [12] and in experiment [15].

The values are drawn from PubChem BioAssay (EPA / NIEHS).
